Measured values from PubChem BioAssay (NCATS).
Where “and” joins values, the source holds several entries; their conditions need not be identical. Equal values may be shown once. Results filed as inconclusive are left out. Calls of active or inactive are those of the source. Unless noted, calls come from the whole dose curve; as a rule, active = well fitted curve in the direction sought with a large enough effect; inconclusive = small, poorly fitted or top-dose-only effect, or another doubt; inactive = no such curve, though single readings can be large; an effect the other way counts as inactive or inconclusive.

Key:
[1] = qHTS assay for small molecule disruptors of the mitochondrial membrane potential - 1 hr assay (AID 651754; calls by dose curve; note: nearly all actives have a fitted effect of over 35% in size; note: potency is the fitted concentration of half-maximal effect)
In short: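 Steps: seed HepG2 cells and let attach overnight; pin-transfer compound or vehicle; incubate 1 hr at 37C; add Mito-MPS dye for 30 min; read two-channel fluorescence for monomer and aggregate forms.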

[2] = target: Tumor necrosis factor (Homo sapiens) (UniProt P01375); experiment: qHTS assay to identify small molecules that stimulate Tumor Necrosis Factor-alpha (TNF-alpha) secretion (AID 651757; active = well fitted curve in the direction sought with a large enough effect in the signal ratio; the % refers to the signal ratio; note: 0% is about no effect)
In short: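 Secreted TNF-alpha from compound-treated THP-1 cells (17 hrs, 37 C) was quantified with a homogeneous time-resolved fluorescence antibody assay.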

[3] = qHTS assay for environmental chemicals that activate the Aryl hydrocarbon Receptor (AhR) signaling pathway (AID 651777); conditions: 1A2-DRE human hepatoma cells, luciferase, 24 h; activation: hits give high values; note: % of control where 0% means no effect; nearly all actives have a fitted effect of over 15% in size
In short: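 Quantitative HTS in stably transfected human liver-derived cells whose luciferase gene sits downstream of the CYP1A2 promoter and dioxin response element. After 24 hr exposure at 37 C, One-Glo luminescence was measured.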

[4] = target: Peroxisome proliferator-activated receptor alpha (Homo sapiens) (UniProt Q07869); experiment: qHTS assay for small molecule agonists of the peroxisome proliferator-activated receptor alpha (PPARalpha) signaling pathway (AID 651778); conditions: PathHunter PPARalpha complementation, chemiluminescence, 6 h; hits give high values; note: % of control where 0% means no effect
In short: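 Chemiluminescence from complemented enzyme reported PPARalpha activation in cells after 6 hr of compound treatment at 37 C. The detection reagent was incubated for 60 min at room temperature, and compounds were scored as agonists.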

[5] = target: Nuclear receptor ROR-gamma (Homo sapiens) (UniProt P51449); experiment: qHTS assay for small molecule antagonists of the retinoid-related orphan receptor gamma (ROR-gamma) signaling pathway (AID 651802); note: nearly all actives have a fitted effect of over 60% in size; note: potency is the fitted concentration of half-maximal effect
In short: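 Antagonism is scored as a fall in luminescence from a RORE-luciferase reporter in CHO cells expressing ROR under a TET-inducible promoter, measured 16hr after doxycycline induction in the presence of compound.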

[6] = qHTS assay for small molecule agonists of the antioxidant response element (ARE) signaling pathway measured by Nrf2-dependant transcriptional activity (AID 720636; active = well fitted curve in the direction sought with a large enough effect in the repeat runs; an effect the other way counts as inactive or inconclusive; note: % of control where 0% means no effect)
In short: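 Quantitative HTS format in HepG2 cells stably expressing an ARE-luciferase reporter; 16 hr compound treatment at 37 C, luciferase signal detected with ONE-Glo.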

[7] = qHTS assay for small molecule antagonists of the retinoid-related orphan receptor gamma (ROR-gamma) signaling pathway - cell viability counter screen (AID 720652; active = well fitted curve in the direction sought with a large enough effect in the repeat runs; an effect the other way counts as inactive or inconclusive;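 note: compound exposure lasted 16 hr before ATP read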; note: potency is the fitted concentration of half-maximal effect)
In short: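 Cytotoxicity is quantified via intracellular ATP (CellTiter-Glo luminescence) in doxycycline-induced CHO ROR response element-luciferase reporter cells treated with compound for 16 hr at 37 C, 5% CO2.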

[8] = qHTS assay for small molecule agonists of the antioxidant response element (ARE) signaling pathway measured by Nrf2-dependant transcriptional activity - cell viability counter screen (AID 720653; active = well fitted curve in the direction sought with a large enough effect in the repeat runs; an effect the other way counts as inactive or inconclusive; note: % is set by controls: 0 for no effect and ±100 for the full control effect); conditions: ARE-bla HepG2 viability, CellTiter-Glo ATP luminescence, 16 h; hits give low values
In short: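 Cytotoxicity counter screen: intracellular ATP quantified by CellTiter-Glo luminescence in the same ARE-bla HepG2 plates, after 16 h compound exposure and a 2 h beta-lactamase substrate step.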

[9] = qHTS assay for cell viability of the p53RE-bla HCT-116 cell line (AID 743292); note: % is set by controls: 0 for no effect and ±100 for the full control effect; nearly all actives have a fitted effect of over 55% in size
In short: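 Viability of compound-treated p53RE-bla HCT-116 cells is taken from ATP-dependent luciferase luminescence. Treatment lasts 16 h at 37 C after a 5 h settling period; detection follows 30 min at room temperature.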

[10] = target: Nuclear receptor subfamily 1 group I member 2 (Rattus norvegicus) (UniProt Q9R1A7); experiment: qHTS assay for small molecule activators of the rat pregnane X receptor (rPXR) signaling pathway (AID 651751; call rule not given here; note: 0% is about no effect); conditions: rPXR reporter cells, luciferase (One-Glo), 24 h
[11] = qHTS assay for small molecule activators of the human pregnane X receptor (PXR) signaling pathway (AID 720659; call rule not given here; note: 0% is about no effect)
[12] = qHTS assay for small molecule disruptors of the mitochondrial membrane potential - 5 hr assay (AID 651755; calls by dose curve; note: nearly all actives have a fitted effect of over 40% in size; note: potency is the fitted concentration of half-maximal effect)
In short: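 HepG2, 2,000 cells/well, overnight attach; cpd or DMSO 5 hr, 37C/5% CO2; Mito-MPS 30 min 37C; fluor 490/535 + 540/590 nm.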

[13] = qHTS assay for cell viability of HEK293 cells (AID 743288); conditions: ATP luminescence (CellTiter-Glo), 18 h, hits give low values; note: % is set by controls: 0 for no effect and ±100 for the full control effect; nearly all actives have a fitted effect of over 50% in size
In short: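 Parental HEK293 cells, 2,000 per well, preincubated at least 5 h at 37 C, then exposed to compounds in DMSO for 18 h at 37 C. Viability by CellTiter-Glo ATP luminescence after 30 min at room temperature.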

[14] = qHTS assay to identify small molecules that stimulate interleukin-8 (IL-8) secretion (AID 651758; active = well fitted activation curve with a large enough effect in the signal ratio; the % refers to the signal ratio; note: 0% is about no effect)
In short: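 Secreted IL-8 measured by TR-FRET sandwich (cryptate and XL665 antibodies) from THP-1 cells exposed to compound overnight (16 hrs, 37 C).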

Chain of Tumor necrosis factor (Homo sapiens) (P01375 whole entry, looked up): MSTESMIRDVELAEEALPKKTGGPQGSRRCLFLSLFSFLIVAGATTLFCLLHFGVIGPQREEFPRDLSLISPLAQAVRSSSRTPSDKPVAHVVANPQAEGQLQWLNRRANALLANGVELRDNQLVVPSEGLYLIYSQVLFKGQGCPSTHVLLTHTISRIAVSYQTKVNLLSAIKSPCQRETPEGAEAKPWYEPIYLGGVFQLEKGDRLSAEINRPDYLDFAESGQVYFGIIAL
Chain of Nuclear receptor subfamily 1 group I member 2 (Rattus norvegicus) (Q9R1A7 whole entry, looked up): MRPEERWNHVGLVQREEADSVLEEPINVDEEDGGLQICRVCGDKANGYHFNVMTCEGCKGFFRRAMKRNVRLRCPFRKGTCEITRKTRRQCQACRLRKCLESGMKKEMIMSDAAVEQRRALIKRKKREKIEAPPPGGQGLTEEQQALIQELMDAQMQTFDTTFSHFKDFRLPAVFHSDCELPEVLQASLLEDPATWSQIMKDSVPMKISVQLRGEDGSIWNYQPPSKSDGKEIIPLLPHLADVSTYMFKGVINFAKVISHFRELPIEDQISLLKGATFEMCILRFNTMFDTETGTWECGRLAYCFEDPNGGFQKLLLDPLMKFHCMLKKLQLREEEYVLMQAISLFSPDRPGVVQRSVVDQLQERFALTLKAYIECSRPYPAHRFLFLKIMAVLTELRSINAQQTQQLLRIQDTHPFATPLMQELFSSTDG
Chain of Peroxisome proliferator-activated receptor alpha (Homo sapiens) (Q07869 whole entry, looked up): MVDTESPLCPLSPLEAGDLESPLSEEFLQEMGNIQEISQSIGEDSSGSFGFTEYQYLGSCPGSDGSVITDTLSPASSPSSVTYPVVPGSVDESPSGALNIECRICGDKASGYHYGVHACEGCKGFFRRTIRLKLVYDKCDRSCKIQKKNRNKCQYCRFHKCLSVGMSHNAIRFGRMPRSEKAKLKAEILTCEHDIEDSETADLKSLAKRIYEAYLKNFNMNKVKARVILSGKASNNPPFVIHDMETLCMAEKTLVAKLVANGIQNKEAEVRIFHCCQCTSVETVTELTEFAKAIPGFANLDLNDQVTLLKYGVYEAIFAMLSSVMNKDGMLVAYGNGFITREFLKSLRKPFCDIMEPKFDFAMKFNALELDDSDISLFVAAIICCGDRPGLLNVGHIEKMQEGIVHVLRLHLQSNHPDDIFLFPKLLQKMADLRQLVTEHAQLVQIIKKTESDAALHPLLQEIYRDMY
Chain of Nuclear receptor ROR-gamma (Homo sapiens) (P51449 whole entry, looked up): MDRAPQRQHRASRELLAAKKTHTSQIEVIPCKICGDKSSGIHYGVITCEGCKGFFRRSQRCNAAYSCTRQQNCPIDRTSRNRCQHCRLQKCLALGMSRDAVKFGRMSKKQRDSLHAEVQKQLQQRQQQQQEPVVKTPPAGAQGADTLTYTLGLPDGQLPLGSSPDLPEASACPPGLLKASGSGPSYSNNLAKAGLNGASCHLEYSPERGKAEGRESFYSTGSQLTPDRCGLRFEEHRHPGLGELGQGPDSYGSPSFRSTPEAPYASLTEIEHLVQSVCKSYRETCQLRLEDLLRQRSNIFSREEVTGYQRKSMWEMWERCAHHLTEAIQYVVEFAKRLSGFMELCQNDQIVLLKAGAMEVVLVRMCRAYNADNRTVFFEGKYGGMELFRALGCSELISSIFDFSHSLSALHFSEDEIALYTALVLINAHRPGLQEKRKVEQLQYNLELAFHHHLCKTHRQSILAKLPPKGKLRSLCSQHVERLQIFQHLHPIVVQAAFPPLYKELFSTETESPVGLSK

O=Cc1ccc(C(=O)O)cc1
inactive: Potency [1] | Potency [2] | activation [3] -0.237% | max response [4] -5.11% | Potency [5] | outcome [6] | Potency [7] | max response [8] -13.7% | Potency [9] | max response [10] -2.3% | outcome [11]

CN(C)c1cccc(O)c1
inactive: Potency [1] | Potency [12] | activation [3] 6.91% | max response [4] -3.12% | outcome [6] | Potency [7] | max response [8] -0.49% | max response [13] -2.96% | Potency [9] | max response [10] 1.23% | outcome [11]

CCN(CC)c1cccc(O)c1
inactive: Potency [1] | Potency [12] | activation [3] 4.44% | max response [4] -5.23% | Potency [5] | outcome [6] | Potency [7] | max response [8] 5.34% | max response [13] -2.87% | Potency [9] | max response [10] 3.46%

CC(C)(c1cc(Br)c(OCC(Br)CBr)c(Br)c1)c1cc(Br)c(OCC(Br)CBr)c(Br)c1 (stereo unspecified)
inactive: Potency [2] | Potency [14] | activation [3] -1.38% | max response [4] -5.28% | Potency [5] | outcome [6] | Potency [7] | max response [8] -4.49% | max response [13] -17.5% | Potency [9] | max response [10] 6.37% | outcome [11]

Nc1cc(Cl)c(N)c(Cl)c1
inactive: Potency [1] | Potency [12] | max response [4] 1.23% and -1.85% | Potency [5] | outcome [6] | Potency [7] | max response [8] -6.05% and -8.26% | max response [13] 3.57% and -5.3% | Potency [9] | max response [10] -6.29% and -6.62% | outcome [11]

c1ccc2c(c1)ccc1ncccc12
inactive: Potency [12] | Potency [2] | activation [3] 3.95% | max response [4] -1.09% | max response [8] -7.13% | Potency [9] | max response [10] 10.2% | outcome [11]

Cc1ccc([N+](=O)[O-])c(N)c1
inactive: Potency [1] | Potency [12] | activation [3] 0.147% | max response [4] -3.68% | Potency [5] | outcome [6] | max response [8] 6.11% | max response [13] -6.54% | Potency [9] | max response [10] -3.2% | outcome [11]

CCc1ccccc1O
inactive: Potency [1] | Potency [12] | activation [3] -0.147% | Potency [5] | outcome [6] | Potency [7] | max response [8] 4.85% | max response [13] -0.782% | Potency [9] | max response [10] -3.4% | outcome [11]

Cc1cccc2sc(N)nc12
inactive: Potency [12] | Potency [2] | max response [4] -1.18% | Potency [5] | outcome [6] | Potency [7] | max response [8] -5.19% | max response [13] 2.69% | Potency [9] | max response [10] 7.23% | outcome [11]

C1CCC2OC2C1 (stereo unspecified)
inactive: Potency [1] | Potency [12] | max response [4] -2.34% | Potency [5] | outcome [6] | Potency [7] | max response [8] -3.72% | max response [13] -1.95% | Potency [9] | max response [10] -4.14% | outcome [11]

Nc1cc(Cl)c([N+](=O)[O-])cc1O
inactive: activation [3] 6.24% | max response [4] -6.88% | Potency [5] | Potency [7] | max response [8] -1.27% | max response [13] -3.32% | Potency [9] | max response [10] 3.19% | outcome [11]
active: Potency [1] 33.5 µM | Potency [12] 33.5 µM

Nc1c(Cl)cc(Cl)cc1Cl
inactive: Potency [1] | Potency [12] | activation [3] -0.694% | max response [4] -2.57% | outcome [6] | Potency [7] | max response [8] -2.36% | Potency [9] | max response [10] -2.23% | outcome [11]

CC(=O)OC(C)=O
inactive: Potency [1] | Potency [12] | activation [3] 1.76% | Potency [5] | outcome [6] | Potency [7] | max response [8] 5.05% | max response [13] 3.19% | Potency [9] | max response [10] 5.82% | outcome [11]

[O-]/[N+](=N\O)c1ccccc1
inactive: Potency [12] | Potency [2] | activation [3] 5.58% | max response [4] -0.0477% | Potency [5] | Potency [7] | max response [8] -5.46% | max response [13] -16.3% | Potency [9] | max response [10] -1.54% | outcome [11]

CCCCC/C=C/C=C/C=O
inactive: Potency [12] | Potency [2] | activation [3] 0.997% and -0.836% | max response [4] -2.99% and -1.24% | max response [8] -0.854% and -5.85% | max response [13] -1.02% | Potency [9] | max response [10] 5.82% and -4.16% | outcome [11]
active: Potency [5] 33.5 µM | Potency [7] 23.7 µM

CC(=O)c1ccc([N+](=O)[O-])cc1
inactive: Potency [1] | Potency [12] | activation [3] 0.202% | max response [4] -2.88% | outcome [6] | Potency [7] | max response [13] 5.77% | max response [10] -4.15% | outcome [11]

C=C(C)C(=O)OC
inactive: Potency [1] | Potency [12] | activation [3] 0.279% | max response [4] 0.595% | Potency [5] | max response [8] 4.29% | max response [13] 0.0882% | Potency [9] | max response [10] 2.17% | outcome [11]

O=P(O)(OCc1ccccc1)OCc1ccccc1
inactive: Potency [1] | Potency [12] | activation [3] 1.44% | max response [4] 1.76% | Potency [7] | max response [8] 2.28% | max response [13] -11.9% | Potency [9] | max response [10] 3.16% | outcome [11]
